Screening data deposited in PubChem BioAssay by National Center for Advancing Translational Sciences (NCATS).
Shown are actives, neighbours in structure and some others; about 21% of the full set was active somewhere.
HCV inh: blocks hepatitis C virus; Huh7.5.1 HCVcc-Cre infection, luciferase reporter, 44 h; Potency, µM (titrated, usually from 41.8 µM), inactives show at the highest dose activity change, negative = inhibition, most hits filed as inhibitors; 340,000 compounds, 3.4% hits; also: potency is read from the fitted curve at half-maximal effect; % is scaled to controls: 0 for no effect and ±100 for the full control effect
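Cells (1,000/well) were plated 4 h before compound, then infected with HCVcc-Cre virus (~0.5 moi). After 44 h further culture, infection was read as luciferase luminescence following a 15 min substrate incubation at room temperature.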
Cycloheximide cs: affects cycloheximide protein synthesis inhibition readout, counter-screen; cell reporter, cycloheximide protein synthesis inhibition counterscreen; AID 2314; max response, %; 300,000 compounds, 12% hits; in the data active = max response mostly above about 13%, no sharp cut-off; inactive = mostly below about 14%; also: read at 38.3 µM for the half of the compounds with a filed dose; 0% is about no effect
Shiga inhibitor: Shiga toxin inhibition | Vero cells, Shiga toxin protein synthesis inhibition reporter | inhibition, % at 38.7 µM | 290,000 compounds, 9.2% hits; in the data active = inhibition mostly above about 28%, no sharp cut-off; inactive = mostly below about 43%; also: 0% is about no effect
HCMV inh: human cytomegalovirus inhibition; HFF cells, HCMV-luciferase reporter, 72 h; active compounds read low; activity change, negative = inhibition, % at 57.5 µM; 410,000 compounds, 4.5% hits; AID 1259415; in the data active = activity change below about -60%; inconclusive = no clear call, values can overlap the other calls; inactive = above about -39%; also: % is scaled to controls: 0 for no effect and ±100 for the full control effect
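Two-dose cell screen: HFF monolayers treated with compounds and infected with luciferase-expressing HCMV at 1 PFU/cell, 72 h at 37C, then lysed for luciferase measurement.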
Pf growth 48h: P. falciparum growth inhibition at 48 hours (one generation). P. falciparum luciferase growth in erythrocytes, 48 h. Potency, µM (top dose mostly 28.7 µM), without a hit: at the highest dose activity change, negative = inhibition, usual class: inhibitors. 310,000 compounds, 5.9% hits; also: potency is read from the fitted curve at half-maximal effect; % is scaled to controls: 0 for no effect and ±100 for the full control effect
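In quantitative HTS format, infected erythrocytes bearing luciferase-reporter parasites were treated for a single generation at 37 C. Luminescence after adding detection reagent served as the growth measure.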
Pf growth 96h: inhibits malaria parasite growth, 96 h; 320,000 compounds, 6.9% hits; P. falciparum luciferase reporter growth, 96 h; Potency, µM (titrated, usually from 28.7 µM), for the others: at the highest dose activity change, negative = inhibition, usual class: inhibitors; also: potency is read from the fitted curve at half-maximal effect; % is scaled to controls: 0 for no effect and ±100 for the full control effect
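Two parasite generations (96 h, 37 C, 5% CO2) of compound exposure in infected erythrocytes (0.05% parasitemia, 2% hematocrit). Luciferase-reporter P. falciparum; decreased luminescence indicates inhibited growth, aimed at apicoplast-acting delayed death.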
The depositor's hits bear a star; [ ] = dose if it differs, or a comment. Unless noted, calls follow the shape of the dose curve; as a rule, active = well fitted inhibition curve with a large enough effect; inconclusive = small, poorly fitted or top-dose-only effect, or another doubt; inactive = no such curve, though single readings can be large or run the other way.

Results for Cc1nc2cc(OCc3cc(C(=O)NC(C)c4cn(C)nc4C)no3)ccc2s1 (stereo unspecified) ?
HCV inh: inconclusive; Cycloheximide cs: 13.5; Shiga inhibitor: 1.2; HCMV inh: -23.7; Pf growth 48h: 22.7%; Pf growth 96h: 0.7%

How did Cc1ccc(/C=N\NC(=O)c2csnn2)cc1 do in these assays?
HCV inh: 3.2%; Cycloheximide cs: 30.0*; Shiga inhibitor: 98.2*; HCMV inh: 21.4; Pf growth 48h: 102.9%; Pf growth 96h: 30.1%

How did O=c1c(C=NCCCn2ccnc2)c(-c2ccccc2)[nH]n1-c1nc2ccccc2s1 do in these assays?
HCV inh: -11.6%; Cycloheximide cs: -2.4; Shiga inhibitor: 2.3; HCMV inh: 209.3; Pf growth 48h: 10.4µM*

What do the screens show for `CC(=O)c1ccc(N2CCN(C(=O)c3ccc(C(=O)c4ccccc4)cc3)CC2)cc1`?
HCV inh: inconclusive; HCMV inh: 10.6; Pf growth 48h: -1.9%; Pf growth 96h: 5.22µM*

How did CC(=O)C1C(N2CC2)CC2C3CC=C4CC(O)CCC4(C)C3CCC21C (stereo unspecified) do in these assays?
HCV inh: 11.2µM*; HCMV inh: -75.7*

What do the screens show for `COc1cc(CN2CC=C(c3ccc(F)cc3)CC2)cc(OC)c1`?
HCV inh: -14.8%; Cycloheximide cs: -2.7; Shiga inhibitor: -3.6; HCMV inh: -3.8; Pf growth 48h: -3.6%; Pf growth 96h: -103.8%

Results for C=CCNC(=O)Nc1ccc(Br)cc1Cl ?
HCV inh: inconclusive; Cycloheximide cs: 12.9; Shiga inhibitor: 60.4; HCMV inh: inconclusive; Pf growth 48h: 31.4%; Pf growth 96h: -22.0%[1.15 µM]

What do the screens show for `O=[N+]([O-])c1cccc(/C([O-])=C(/C(=S)Nc2cccc3ccccc23)[n+]2ccccc2)c1`?
HCV inh: inconclusive; Cycloheximide cs: 26.7*; Shiga inhibitor: 64.3*; HCMV inh: -0.7; Pf growth 48h: 9.28µM*; Pf growth 96h: inconclusive

What do the screens show for `Cc1ccc(S(=O)(=O)/N=C2\CN(C)C(=O)N2C)cc1`?
HCV inh: 15.1%; Cycloheximide cs: -6.6; Shiga inhibitor: -16.9; HCMV inh: -12.6; Pf growth 48h: 4.9%; Pf growth 96h: 4.65µM*

Results for CCCCCCCCN1C(=O)[C@@H](CC(=O)NCc2ccc(OC)c(OC)c2)C[C@@]2(C(=O)OC)C1=C[C@H](C(C)(C)C)O[C@@H]2C ?
HCMV inh: 120.0

What do the screens show for `Cc1ccc(F)c(S(=O)(=O)NC(=O)C2(C)CCN2C(=O)c2ccc(C(F)(F)F)nc2C)c1` (stereo unspecified)?
HCMV inh: -86.9*

How did O=c1cc(O)c(-c2ccc(Cl)cc2)c(Cl)[nH]1 do in these assays?
HCV inh: -0.7%; Cycloheximide cs: 2.8; Shiga inhibitor: 14.5; HCMV inh: -3.8; Pf growth 48h: 13.1µM*; Pf growth 96h: 0.0%

What do the screens show for `O=C1Cc2c([nH]c3ccc([N+](=O)[O-])cc23)-c2ccccc2N1`?
HCV inh: inconclusive; HCMV inh: -98.1*

How did Cc1ccc(OCC(=O)Nc2cc(NC(=O)COc3ccc(C)cc3)cc(C(=O)O)c2)cc1 do in these assays?
HCV inh: 16.5%; Cycloheximide cs: 0.8; Shiga inhibitor: -10.8; HCMV inh: -12.1; Pf growth 48h: 25.7%; Pf growth 96h: 25.6%

What do the screens show for `CC(=O)NCCc1ccc(C(=O)COC(=O)c2ccco2)cc1`?
HCV inh: 23.2%; HCMV inh: -20.3

What do the screens show for `COc1ccc(CNC(=O)Cn2ccc3cc(S(=O)(=O)N4CCCCC4)ccc32)cc1OC`?
HCMV inh: -3.0

Results for O=C(Nc1cccc(-c2cccc(F)c2)c1)C1CCN(Cc2ccco2)CC1 ?
HCV inh: inconclusive; Cycloheximide cs: 10.0; Shiga inhibitor: 17.8; HCMV inh: inconclusive; Pf growth 48h: -3.4%; Pf growth 96h: -7.1%

What do the screens show for `CCn1cc(C2=NOC(C(=O)Nc3cccc(C(C)=O)c3)C2)c(C)n1` (stereo unspecified)?
HCV inh: 6.31µM*; Cycloheximide cs: 4.4; Shiga inhibitor: -8.4; HCMV inh: -64.5*; Pf growth 48h: 23.8%; Pf growth 96h: inconclusive

What do the screens show for `CSc1ccccc1OCc1cc(C(=O)N(C)C(C)c2ccccn2)no1` (stereo unspecified)?
Cycloheximide cs: 11.4; Shiga inhibitor: 15.8; HCMV inh: -1.1; Pf growth 48h: 4.9%; Pf growth 96h: inconclusive

How did COc1ccc(Cl)cc1NC(=O)c1c(NCc2cccs2)sc2c1CCCC2 do in these assays?
HCMV inh: 9.3

What do the screens show for `O=C(Nc1ccc(C(F)(F)F)cc1)C1CCCN(c2cnccn2)C1` (stereo unspecified)?
HCMV inh: -18.5

Results for COc1ccc(NC(=O)Nc2ccc(N(C)C)cc2)cc1 ?
HCV inh: -8.1%; Cycloheximide cs: 29.5*; Shiga inhibitor: 97.3*; HCMV inh: 24.7; Pf growth 48h: 155.2%

What do the screens show for `CCCCNc1ncnc2c1cnn2-c1ccc(Cl)cc1`?
HCV inh: 10µM*; Cycloheximide cs: 50.7*; Shiga inhibitor: 71.5*; HCMV inh: 105.2; Pf growth 48h: 45.3%; Pf growth 96h: 128.4%

What do the screens show for `Cc1ccc(C)c(Cn2c(=O)c3c(nc4n3CCN4c3ccccc3)n(C)c2=O)c1`?
HCMV inh: -7.8

Results for C[C@@H]1CN=C2N(CCNC(=O)CCC3CCCCC3)[C@H](Cc3ccc(O)cc3)CN21 ?
HCV inh: 11.5%; Cycloheximide cs: -2.9; Shiga inhibitor: -4.4; HCMV inh: inconclusive; Pf growth 48h: 5.1%; Pf growth 96h: 13.1µM*

How did CCOC(=O)N1CCc2c(sc(NC(=O)CCS(=O)(=O)c3ccccc3)c2C(N)=O)C1 do in these assays?
HCV inh: inconclusive; Cycloheximide cs: 6.8; Shiga inhibitor: -13.3; HCMV inh: -33.5; Pf growth 48h: inconclusive; Pf growth 96h: 14.7µM*

How did Oc1c(C=NCc2ccncc2)sc2ccccc12 do in these assays?
HCV inh: -16.7%; Cycloheximide cs: 46.7*; Shiga inhibitor: 83.7*; HCMV inh: 52.2; Pf growth 48h: 18.5%; Pf growth 96h: -8.6%

What do the screens show for `CC1(C(=O)Nc2ccc3[nH]ncc3c2)CCN1C(=O)CC(c1ccccc1)c1ccccc1` (stereo unspecified)?
HCMV inh: 0.0

How did CC(=O)OCC1OC(OCc2cn(C[C@H]3CC[C@H](Cn4cc(COC5OC(COC(C)=O)C(OC(C)=O)C(OC(C)=O)C5OC(C)=O)nn4)O3)nn2)C(OC(C)=O)C(OC(C)=O)C1OC(C)=O (stereo partly specified) do in these assays?
HCV inh: 24.1%; Cycloheximide cs: -1.5; Shiga inhibitor: 5.7; HCMV inh: 7.9; Pf growth 48h: 56.6%; Pf growth 96h: inconclusive
